About 1,200 (0.38%) of roughly 320,000 compounds were called active. This is one part of a sample in which actives are shown more often than they occur.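 The calls were made as follows: active = inhibition above the screen-wide mean plus 3 SD, limit set per campaign (cut at about 26% in these data); inactive = the rest.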
molecular target: Acyl-protein thioesterase 2 (Homo sapiens) (UniProt O95372); experiment: inhibition of human lysophospholipase 2 – biochemical, fluorescence polarization, FP-Rh probe ABPP, counter-screen for PME1 inhibitor project, primary screen (AID 2177); settings: recombinant LYPLA2, FP-Rh probe fluorescence polarization; at 5.9 µM; stronger effect = higher value;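 also: 0% = LYPLA2 with DMSO and 100% = wells lacking LYPLA2 enzyme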
Sequence (O95372 whole entry, looked up): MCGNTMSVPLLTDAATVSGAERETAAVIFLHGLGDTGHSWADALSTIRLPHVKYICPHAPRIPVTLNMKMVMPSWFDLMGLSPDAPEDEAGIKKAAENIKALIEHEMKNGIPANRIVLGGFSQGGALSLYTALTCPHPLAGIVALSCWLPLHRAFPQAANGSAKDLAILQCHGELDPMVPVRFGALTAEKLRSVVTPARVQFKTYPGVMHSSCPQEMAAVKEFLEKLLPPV

Compound	inhibition
Clc1ccc(C2=CSC3=Nc4cccc5cccc(c45)N23)cc1	0.51% (inactive)
CC(NCc1cccs1)C(=O)Nc1cc(Cl)cc(Cl)c1 (centres undefined)	-2.93% (inactive)
Cc1ccccc1NC(=O)Cc1nc(COC(=O)c2cccnc2Cl)cs1	2.11% (inactive)
Cn1nc(C(F)(F)F)c(C(=O)Nc2cccc(C(F)(F)F)c2)c1SCc1ccc(Cl)cc1	-39.3% (inactive)
CCOC(=O)c1cc(=O)c2ccc(OCc3ccccc3)cc2o1	-1.62% (inactive)
N#CCSc1nn(-c2ccc(F)cc2)c(=S)s1	-7.24% (inactive)
O=C(c1cccs1)C1C(c2ccc(Br)cc2)NC(=S)NC1(O)C(F)(F)F (centres undefined)	-1.56% (inactive)
O=[N+]([O-])c1ccc(N2CCN(CC(O)COc3ccccc3)CC2)cc1 (centres undefined)	29.5% (active)
C[C@H](OC(=O)n1ccnc1)[C@@H]1O[C@@]2(C)CCC[C@@H]1O2	3.91% (inactive)
O=[N+]([O-])c1ccc(Oc2ccc(F)cc2Br)c2ccncc12	41.4% (active)
COC(=O)c1cccc(-n2[nH]nnc2=S)c1	-1.32% (inactive)
Cc1ccc(C(c2sc3nc(C)nn3c2O)N2CCN(c3ccc(F)cc3)CC2)cc1 (centres undefined)	36.7% (active)
CCOC(=O)N1CCN(c2c(NCCN3CCN(c4ccccc4F)CC3)c(=O)c2=O)CC1	1.74% (inactive)
O=P(O)(CP(=O)(c1ccccc1)c1ccccc1)c1ccccc1O	-2.71% (inactive)
CCc1ccc(NC(=O)c2ccc(Cn3cc([N+](=O)[O-])cn3)cc2)cc1	32% (active)
CCC1CCCCN1C(=O)CSc1nc2c(c(=O)n(C)c(=O)n2C)n1C (centres undefined)	1.22% (inactive)
Cn1nc(C(F)(F)F)c2cc(NC(=O)OCC(C)(C)C)sc21	-2.17% (inactive)
COc1ccc(/C=C/C(=O)Nc2c(C)nn(C)c2C)cc1COc1ccc(Br)cc1	-4.58% (inactive)
COc1ccc(NC(=O)COC(=O)c2ccc(NS(=O)(=O)/C=C/c3ccccc3)cc2)cc1	-12% (inactive)
Cc1ncc([N+](=O)[O-])n1CCOC(=O)c1ccc(Br)cc1	4.52% (inactive)
CCOC(=O)N1CCN(C(=O)Cc2ccc(-n3c(=S)[nH]c4ccccc4c3=O)cc2)CC1	3.58% (inactive)
CCOc1ccccc1N1CCN(C(=O)c2ccc3[nH]c(C)c(C)c3c2)CC1	-3.51% (inactive)
Nc1nnc(SCC(=O)NC2CCCc3ccccc32)s1 (centres undefined)	-1.96% (inactive)
O=C(CCCC(=O)N1CCN(c2cccc(Cl)c2)CC1)c1ccccc1	24.1% (inactive)
CCOC(=O)CSc1nnc(-c2ccc([N+](=O)[O-])cc2)o1	-0.42% (inactive)
Cc1cc(C)c(C#N)c(SCc2[nH]nc3c2C(c2ccccc2)C(C#N)=C(N)O3)n1 (centres undefined)	55.3% (active)
C[C@@H](NC(=O)OC(C)(C)C)c1nnc(S(=O)(=O)Cc2ccccc2)o1	-2.33% (inactive)

Compound	inhibition
Cc1cccc(C)c1OCC(O)CN1CCCCC1 (centres undefined)	-4.51% (inactive)
Cc1ccc(Cl)cc1NC(=O)C1CCCN(c2cnccn2)C1 (centres undefined)	-0.03% (inactive)
Cc1nc([N+](=O)[O-])cn1CC(=O)Nc1ccc2c(c1)OCO2	27.6% (active)
O=C(Cc1ccc(Br)cc1)NCCN1CCOCC1	4.15% (inactive)
CCN(CC)C(=O)CC1(c2ccccc2OC)CCOC(C(C)C)C1 (centres undefined)	27.5% (active)
CCOc1ccc(C(=O)NC(=S)Nc2ccc(NC(=O)C(C)C)cc2)cc1[N+](=O)[O-]	19.4% (inactive)
O=C(NC(Cc1ccccc1)C(=O)O)/C(=C\c1ccccc1)NC(=O)c1ccco1 (centres undefined)	1.3% (inactive)
CCOC(=O)c1cc2cc(-c3c(C(=O)OCC)oc4cc(O)cc(O)c4c3=O)ccc2o1	33.9% (active)
Oc1ccc(N=Cc2c(O)ccc3ccccc23)cc1	32.3% (active)
O=C(C(c1ccccc1)c1ccccc1)N1CCN(CC(O)COc2ccccc2)CC1 (centres undefined)	1.24% (inactive)
O=C(c1ccco1)N1CCN(C(=S)Nc2cc(F)cc(F)c2)CC1	33.1% (active)
Cc1ccc(C(=O)Cn2cc([N+](=O)[O-])nc2C)cc1	14.3% (inactive)
CC(=O)c1ccc(N2CCN(S(=O)(=O)c3ccc4c(c3)CC(=O)N4C)CC2)cc1	4.78% (inactive)
O=C(Cc1ccccn1)c1ccc(O)cc1O	-2.59% (inactive)
COC(=O)c1c(NC(=O)COc2ccc(Cl)cc2Cl)sc2c1CC(C)(C)NC2(C)C	1.16% (inactive)
COc1ccccc1C(=O)NC(CCSC)C(=O)N1CCN(C(C)=O)CC1 (centres undefined)	-2.46% (inactive)
CCOCCCN(C)C1CCN(C(=O)c2oc3ccccc3c2NC(=O)COc2cccc(C)c2)CC1	-6.18% (inactive)
Cc1ccc(/C=N/NC(=O)COc2ccccc2-c2ccccc2)cc1	2.18% (inactive)
COc1ccc(-c2cc(C(=O)N3CCN(c4ccc(F)cc4)CC3)no2)cc1	8.33% (inactive)
O=C(Oc1ccc(Br)cc1)c1cccnc1	1.78% (inactive)
CCOc1cc(S(=O)(=O)NCc2ccc3c(c2)OCO3)ccc1F	7.67% (inactive)
O=S(=O)(Nc1ccc(Cl)cn1)c1cnc(Cl)c(Br)c1	2.67% (inactive)
CCC(=O)c1ccc(OCC(O)CN2CC(C)OC(C)C2)cc1 (centres undefined)	2.23% (inactive)
COCCc1nn2c(=O)cc(COC(=O)c3cc(OC)c(OC)c(OC)c3)nc2s1	7.86% (inactive)
COc1cccc(OC)c1C(=O)NC(=S)Nc1ccc(N2CCOCC2)c(Cl)c1	-0.51% (inactive)
Cc1sc2ncnc(N3CCC(C(=O)Nc4ccc(F)cc4Cl)CC3)c2c1C	-1.19% (inactive)
CCCCCc1c(C)nc(N2CCN(Cc3ccc4c(c3)OCO4)CC2)[nH]c1=O	-5.68% (inactive)
